Experimental data published in PubChem BioAssay (NCATS).
Inconclusive results are not listed. Entries that show only a call come without a potency. The source made the active and inactive calls. Calls come from the whole dose curve; as a rule, active = well fitted inhibition curve with a large enough effect; inconclusive = small, poorly fitted or top-dose-only effect; inactive = flat fitted curve, though single readings scatter.

Molecular target: Calcium and integrin-binding protein 1 (Homo sapiens) (UniProt Q99828)
Experiment: Primary qHTS for Identification of Calcium Integrin Binding Protein 1 (CIB1) Competitor (AID 1508620);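 note: GST tagged CIB1 binding a fluorescein labelled alphaIIb integrin peptide tracer; top concentration of the series differs between compounds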
Settings: CIB1-GST / FITC-alphaIIb peptide fluorescence polarization; series mostly up to 114 µM
Method in brief: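 Fluorescence polarization competition: CIB1-GST (1 uM final) preincubated with compound 15 min at room temperature, then FITC-labeled alphaIIb peptide (100 nM final) added for another 15 min. Polarization read at Ex 480/Em 540.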

Chain of Calcium and integrin-binding protein 1 (Homo sapiens) (Q99828 whole entry, looked up): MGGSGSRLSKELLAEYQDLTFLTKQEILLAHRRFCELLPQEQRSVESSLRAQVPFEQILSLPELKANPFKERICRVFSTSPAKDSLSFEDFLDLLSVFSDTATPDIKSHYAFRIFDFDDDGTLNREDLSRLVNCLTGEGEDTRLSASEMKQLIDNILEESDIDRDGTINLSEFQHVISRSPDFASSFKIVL

Row | SMILES | Potency
1 | Oc1ccc(/C=C/c2ccccc2F)c2cccnc12 | inactive
2 | Cc1ccccc1C(=O)N1CCc2cc(-c3nc(NC(=O)Cc4ccccc4)sc3C)ccc21 | inactive
3 | CS(=O)(=O)c1ccc(C(=O)OCC#CCSc2nnc(-c3cccc4ccccc34)o2)cc1 | inactive
4 | Cc1ccc(S(=O)(=O)Nc2cccc3cccnc23)cc1 | inactive
5 | O=[S+]([O-])(c1ccc2ncsc2c1)N1CCN([S+](=O)([O-])c2c(F)cccc2F)CC1 | inactive
6 | NC(=O)C1CCN(c2nc(-c3cccc(N)c3)cs2)CC1 | inactive
7 | O=C(NCc1ccccc1)Nc1nnc(-c2ccncc2)s1 | inactive
8 | Cc1cc(NS(=O)(=O)c2ccc(NC(=O)Cc3ccc(Cl)cc3)cc2)no1 | inactive
9 | CN(C)CCCNC(=O)c1ccc(-c2cnc3c(O)ccc(C(=O)O)c3c2)cc1 | inactive
10 | O=C(O)c1cccc(-c2cccc(-c3nn4c(=O)cc(N5CCNCC5)nc4s3)c2)c1 | inactive
11 | c1cncc(CNc2ncnc3ccc(-c4ccc5c(c4)OCO5)cc23)c1 | inactive
12 | Cc1nc2ccccn2c1P(=O)(c1ccccc1)c1ccccc1 | inactive
13 | COc1ccc(C[C@H](C(=O)O)N2C(=O)c3ccc(C(=O)O)cc3C2=O)cc1 | inactive
14 | CNc1oc(-c2cccc(-c3ccccc3)c2)nc1C#N | inactive
15 | COc1cc(Nc2nc(-c3ccncc3)nc3ccccc23)ccc1F | inactive
16 | COc1cc(Cl)c(C)cc1NC(=O)C(OC(=O)CNC(=O)c1ccccc1)c1ccccc1 (configuration not stated) | inactive
17 | CCCC(C)NC(=O)Cn1nc(-c2ccc(C)cc2)ccc1=O (configuration not stated) | inactive
